# From PubChem BioAssay (Tox21)
# Results filed as inconclusive are left out. Unmarked numbers belong to inactive results. Calls of active or inactive are those of the source. Calls follow the shape of the dose curve; as a rule, active = well fitted inhibition curve with a large enough effect in the repeat runs; inconclusive = weak or mixed curves; inactive = no such curve, though single readings can be large or run the other way.
# Molecular target: Cytochrome P450 2C19 (Homo sapiens) (UniProt P33261)
# Test: Cytochrome P450 Family 2 Subfamily C Member 19 (CYP2C19) small molecule antagonists: luciferase reporter qHTS assay (AID 1671197); also: nearly all actives have a fitted effect of over 65% in size
# Conditions: P450-Glo CYP2C19 enzyme, luciferin luminescence, 1 h; series mostly up to 115 µM; activity change, negative = inhibition: at the top concentration
# Excerpt: National Center for Advancing Translational Sciences [NCATS]
# U.S. Environmental Protection Agency [EPA]
# National Institutes of Environmental Health Sciences [NIEHS]
# National Toxicology Program [NTP]
# U.S. Food and Drug Administration [FDA]
# Cytochrome P450 (CYP) enzymes are membrane-bound hemeproteins that play a key role in metabolism of drugs and xenobiotics. Evaluation of the effect of chemicals on CYP isozymes is useful to minimize the adverse drug reactions and toxicities in drug development process. Tox21 chemicals were tested for their effect on CYP enzyme activities by using P450-Glo (TM) screening systems (Promega Corporation, Madison, WI). These systems provide a luminescent method containing proluciferin substrates and are converted to luciferin products by CYP isozymes. The luciferin products formed are detected with a luciferin detection reagent, and the amount of light produced is proportional to CYP activity. P450-Glo (TM) CYP2C19 screening system (Catalog. No. V9880) was used to detect the compounds that interfere in CYP2C19 activity. The positive control compound used for CYP2C19 assay is ketoconazole (Sigma-Aldrich, St. Louis, MO).
# Tox21 Assay Protocol Summary:
# Two ul of enzyme-substrate mix was dispensed into medium binding white/solid 1536-well plates (Greiner Bio-One North America Inc., Monroe, NC) using a BioRaptr Flying Reagent Dispenser (FRD, Beckman Coulter, Brea, CA). Compounds dissolved in DMSO and positive control (ketoconazole) were transferred to the assay plates at 23 nl using a Pintool station (Wako, San Diego, CA). The assay plates were incubated at room temperature for 10 min. Then 2 ul of NADPH regeneration solution was added to each well of the assay plates using an FRD and incubated at 37C for 1 h. The reaction was stopped by adding 4 ul of detection reagent using an FRD and after 20 min incubation at room temperature the luminescence signal was measured using a ViewLux plate reader (Perkin Elmer, Shelton, CT). Data were expressed as relative luminescence units.
# % is scaled to controls: 0 for no effect and ±100 for the full control effect; potency is read from the fitted curve at half-maximal effect.
# Cytochrome P450 2C19 (Homo sapiens), sequence (P33261 whole entry, looked up): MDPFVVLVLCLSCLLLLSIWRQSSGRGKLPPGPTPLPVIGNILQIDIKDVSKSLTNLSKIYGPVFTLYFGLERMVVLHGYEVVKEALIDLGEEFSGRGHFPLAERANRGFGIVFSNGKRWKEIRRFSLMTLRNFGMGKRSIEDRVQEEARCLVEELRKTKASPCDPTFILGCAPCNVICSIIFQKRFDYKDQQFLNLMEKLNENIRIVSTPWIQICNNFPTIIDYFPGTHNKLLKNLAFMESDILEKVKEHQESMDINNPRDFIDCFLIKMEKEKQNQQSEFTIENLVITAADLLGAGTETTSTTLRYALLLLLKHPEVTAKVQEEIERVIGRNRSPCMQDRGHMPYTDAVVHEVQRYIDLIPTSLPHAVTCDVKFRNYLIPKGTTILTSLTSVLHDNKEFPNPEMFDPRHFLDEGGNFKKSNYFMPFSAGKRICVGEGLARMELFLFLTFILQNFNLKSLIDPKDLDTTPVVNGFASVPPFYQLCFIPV
SMILES,"activity change, negative = inhibition",Potency
Cc1c(I)c(=O)n(-c2ccccc2)n1C,39.2% [at 52.9 µM],–
CCOC(=O)c1ncn2c1CN(C)C(=O)c1cc(F)ccc1-2,-30.5% [at 52.9 µM],–
CC(N)C(=O)OC(C)(C)Cc1ccc(Cl)cc1 (stereo not given),–,1.55 µM (active)
CC(CN)CC(C)(C)CCN (stereo not given),–,36.5 µM (active)
Cc1cc(NC(=O)C2=C(O)c3ccccc3S(=O)(=O)N2C)no1,22.9% [at 52.9 µM],–
COC(=O)CCCCCCCC(=O)OC,-8.66%,–
Nc1ncnc(Nc2ccccc2)n1,-15.9% [at 52.9 µM],–
Cc1cccc2nccnc12,-1.72%,–
C[C@H](CCC(=O)O)[C@H]1CC[C@H]2[C@@H]3C(=O)C[C@@H]4CC(=O)CC[C@]4(C)[C@H]3CC(=O)[C@]12C,20.5% [at 52.9 µM],–
CCC(C)NC(N)=O (stereo not given),24.6%,–
C#CC(C)N(C)C(=O)Nc1ccc(Cl)cc1 (stereo not given),–,8.93 µM (active)
Nc1ccc([N+](=O)[O-])c(N)c1,–,30.9 µM (active)
CCCCCCCCCC(C)=O,11.3%,–
COc1nccnc1NS(=O)(=O)c1ccc(N)cc1,-0.911% [at 52.9 µM],–
CN1C(C)(C)CCCC1(C)C,-7.58% [at 52.9 µM],–
CN=C(NC#N)Nc1ccc(C2=NNC(=O)CC2C)cc1 (stereo not given),17.6% [at 52.9 µM],–
C[C@@H](Oc1ccc(CNC(=O)c2cccnc2Oc2ccc3c(c2)OCO3)c(F)c1)C(=O)O,-11.4%,–
COP(=O)(OC)OC(c1ccc(Cl)cc1)P(=O)(OC)OC (stereo not given),8.81% [at 52.9 µM],–
CC(C)CCCC(C)(C)O,13.4%,–
O=C(CCNNC(=O)c1ccncc1)NCc1ccccc1,–,11 µM (active)

SMILES,"activity change, negative = inhibition",Potency
C=C(C)C(=O)OCCOP(=O)(O)OCCOC(=O)C(=C)C,-11.5%,–
C=COCCOCCOCCOC=C,–,79.6 µM (active)
O=C1CC(c2ccc(Cl)cc2)CC(=O)N1,-4.33% [at 52.9 µM],–
CC(=O)/C=C/C1C(C)=CCC(C)C1(C)C (stereo not given),–,10 µM (active)
Nc1ccc2cc(S(=O)(=O)O)cc(O)c2c1,–,22.3 µM (active)
N[C@@H](CCC(=O)Nc1ccc([N+](=O)[O-])cc1)C(=O)O,-9.95%,–
BrCCCCCBr,-2.92%,–
NCCS,-19.6% [at 52.9 µM],–
CC(C)N(c1ccccc1)C(C)C,-13.5%,–
O=C(O)c1cc(Br)c(O)c(Br)c1,–,7.96 µM (active)
Nc1nnc(-c2cccc(Cl)c2Cl)c(N)n1,-12.8% [at 52.9 µM],–
O=S(=O)(O)c1cc(O)c2ccc(Nc3ccccc3)cc2c1,–,71 µM (active)
CC(=O)OC(C)OC(=O)C(C)c1ccc(-c2ccccc2)c(F)c1 (stereo not given),–,5.49 µM (active)
COc1ccc(S(=O)(=O)N2c3ccc(Cl)cc3[C@@](O)(c3ccccc3Cl)[C@H]2C(=O)N2CCC[C@@H]2C(N)=O)cc1OC,8.42% [at 52.9 µM],–
CC(C(=O)O)c1ccc2c(c1)CC(=O)c1ccccc1S2 (stereo not given),-13.4% [at 52.9 µM],–
CCCCCCCCCCCCCC,-5.63%,–
CC(C)C(=O)OCCc1ccccc1,-4.87%,–
CC1(C)S[C@@H]2[C@H](N=CN3CCCCCC3)C(=O)N2[C@H]1C(=O)O,-6.94% [at 52.9 µM],–
Nc1cccc(O)c1,–,73.1 µM (active)
NNc1nnc(NN)c2ccccc12,16.5% [at 52.9 µM],–
